{
  "source": "paper PMC4336329",
  "about": "(PLoS ONE, 2015)",
  "note": "Screen size: about 310,000 compounds; about 14,000 (4.5%) showed an effect of 50% or more. Effects have a minus sign here. This is one part of a sample in which strong results are shown more often than they occur.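 Note: peak tail current of the secondary pulse compared with the same well before compound.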",
  "data": [
    {"target": "human ether-à-go-go-related gene (hERG) potassium channel (human, UniProt Q12809)", "sequence (Q12809 whole entry, looked up)": "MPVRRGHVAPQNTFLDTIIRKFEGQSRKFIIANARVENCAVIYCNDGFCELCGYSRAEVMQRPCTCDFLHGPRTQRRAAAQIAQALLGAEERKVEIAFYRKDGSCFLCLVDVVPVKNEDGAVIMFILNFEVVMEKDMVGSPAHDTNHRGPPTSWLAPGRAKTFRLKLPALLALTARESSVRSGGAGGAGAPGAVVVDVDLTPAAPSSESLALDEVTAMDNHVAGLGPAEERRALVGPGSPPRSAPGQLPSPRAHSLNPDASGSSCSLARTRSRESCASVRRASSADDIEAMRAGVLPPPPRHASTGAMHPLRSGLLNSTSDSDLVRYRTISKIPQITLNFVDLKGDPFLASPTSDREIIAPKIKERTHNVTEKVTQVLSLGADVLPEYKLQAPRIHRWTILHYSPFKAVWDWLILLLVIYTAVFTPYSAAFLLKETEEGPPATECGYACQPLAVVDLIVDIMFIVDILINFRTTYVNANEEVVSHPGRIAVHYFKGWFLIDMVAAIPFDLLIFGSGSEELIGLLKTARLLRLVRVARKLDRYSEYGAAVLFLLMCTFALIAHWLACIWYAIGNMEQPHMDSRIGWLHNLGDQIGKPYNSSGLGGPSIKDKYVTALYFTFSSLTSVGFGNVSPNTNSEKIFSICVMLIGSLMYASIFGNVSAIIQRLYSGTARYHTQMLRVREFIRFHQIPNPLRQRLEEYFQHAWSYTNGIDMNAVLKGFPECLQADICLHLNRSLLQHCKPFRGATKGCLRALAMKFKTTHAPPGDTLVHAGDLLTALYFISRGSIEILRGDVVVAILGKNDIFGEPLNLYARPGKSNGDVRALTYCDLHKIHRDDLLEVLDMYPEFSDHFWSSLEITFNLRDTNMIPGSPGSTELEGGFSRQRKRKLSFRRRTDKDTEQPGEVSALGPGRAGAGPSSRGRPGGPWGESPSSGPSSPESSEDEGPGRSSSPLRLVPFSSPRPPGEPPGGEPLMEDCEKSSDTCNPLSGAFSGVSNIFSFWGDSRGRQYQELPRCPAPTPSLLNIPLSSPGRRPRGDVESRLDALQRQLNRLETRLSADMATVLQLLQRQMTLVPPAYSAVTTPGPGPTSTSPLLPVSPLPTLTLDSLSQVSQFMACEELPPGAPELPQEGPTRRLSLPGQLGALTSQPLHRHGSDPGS", "test": "primary screen, population patch clamp on CHO cells stably expressing hERG; higher = less effect of the substance", "units": {"hERG current change (%, negative = inhibition) at 10uM": "%"}, "values": [
      {"smiles": "CSc1nnc(-c2sc3cc(Cl)ccc3c2Cl)n1C", "hERG current change (%, negative = inhibition) at 10uM": 0.137},
      {"smiles": "Cc1nn(CC#N)c(=O)n1-c1ccccc1", "hERG current change (%, negative = inhibition) at 10uM": 8.38},
      {"smiles": "CCOC(=O)C1(CC2CC2)CCN(C(=O)c2ocnc2C)CC1", "hERG current change (%, negative = inhibition) at 10uM": 7.25},
      {"smiles": "CC12CCC(C(=O)N(CCCCN3CCN(Cc4ccccc4)CC3)C1=O)C2(C)C.Cl", "note": "(stereo not drawn)", "hERG current change (%, negative = inhibition) at 10uM": -45.2},
      {"smiles": "COC(=O)c1c(S(C)(=O)=O)nc(-c2ccccc2)[nH]c1=O", "hERG current change (%, negative = inhibition) at 10uM": -2.13},
      {"smiles": "Cc1[nH]nc(SCC(=O)N2CCCCCC2)c1[N+](=O)[O-]", "hERG current change (%, negative = inhibition) at 10uM": 3.4},
      {"smiles": "N#Cc1ccc(C(=O)Nc2ccc(S(=O)(=O)NC3=NCCCCC3)cc2)cc1", "hERG current change (%, negative = inhibition) at 10uM": -1.54},
      {"smiles": "Cc1cc(F)ccc1NCc1cc2c(cc1[N+](=O)[O-])OCO2.O=C(O)C(=O)O", "hERG current change (%, negative = inhibition) at 10uM": 7.77},
      {"smiles": "Cc1onc(-c2ccccc2)c1C(=O)OCC(=O)NC(=O)c1ccccc1", "hERG current change (%, negative = inhibition) at 10uM": -31.1},
      {"smiles": "CN1CCN(S(=O)(=O)c2cccc(C(=O)Nc3sccc3C#N)c2)CC1", "hERG current change (%, negative = inhibition) at 10uM": -5.03},
      {"smiles": "CSC1=NC2(CC(c3ccccc3)Oc3cc(O)ccc32)CC(C)(C)N1", "note": "(stereo not drawn)", "hERG current change (%, negative = inhibition) at 10uM": -76.1},
      {"smiles": "CC1CCCN(CCCNC(=O)C2CCCN(c3ncnc4c3nc3n4CCCCC3)C2)C1", "note": "(stereo not drawn)", "hERG current change (%, negative = inhibition) at 10uM": -4.72},
      {"smiles": "Cc1cc(Br)ccc1NC(=O)CN(C)C(=O)CCSc1ccc(F)cc1", "hERG current change (%, negative = inhibition) at 10uM": 0.468},
      {"smiles": "Cc1ccc(/C=C/C(=O)Nc2cccc(S(=O)(=O)N3CCOCC3)c2)o1", "hERG current change (%, negative = inhibition) at 10uM": -19.9},
      {"smiles": "COc1ccc2sc(C)nc2c1NC(C)=O", "hERG current change (%, negative = inhibition) at 10uM": 9.21},
      {"smiles": "Cc1ccccc1OCC(O)CN1CCCCC1.Cl", "note": "(stereo not drawn)", "hERG current change (%, negative = inhibition) at 10uM": 9.68},
      {"smiles": "OCC1(CCCc2ccccc2)CCN(Cc2cnc(N3CCOCC3)s2)CC1", "hERG current change (%, negative = inhibition) at 10uM": -58.3},
      {"smiles": "Cc1nn(Cc2ccccc2)c(Cl)c1/C=C/C(=O)OC(C)C(=O)N1CCCC1", "note": "(stereo not drawn)", "hERG current change (%, negative = inhibition) at 10uM": 18.7},
      {"smiles": "COc1ccc(CCN(C)C(=O)c2cc(=O)c3ccccc3o2)cc1OC", "hERG current change (%, negative = inhibition) at 10uM": 7.6},
      {"smiles": "CC(/C=N/NC(=O)c1ccccc1F)=C\\c1ccccc1", "hERG current change (%, negative = inhibition) at 10uM": 12.7},
      {"smiles": "CCN1CCN(c2cc(C)c3cc(NC(=S)NCc4cccs4)ccc3n2)CC1", "hERG current change (%, negative = inhibition) at 10uM": -59.7},
      {"smiles": "COc1ccc(CCNC(=O)COC(=O)C2CCCCC2)cc1", "hERG current change (%, negative = inhibition) at 10uM": 7.11},
      {"smiles": "CN(C)CC(O)COC(c1ccccc1)c1ccccc1", "note": "(stereo not drawn)", "hERG current change (%, negative = inhibition) at 10uM": -51.6},
      {"smiles": "Br.O=C(N=c1nc2ccccn2s1)c1ccccc1", "hERG current change (%, negative = inhibition) at 10uM": 14.1},
      {"smiles": "O=C(NCCCN1CCOCC1)c1ccc2c(c1)N(Cc1cccc(Cl)c1)C(=O)CS2", "hERG current change (%, negative = inhibition) at 10uM": -16.7},
      {"smiles": "Cc1ccc(S(=O)(=O)N(C)CC(=O)Nc2ccccc2)cc1", "hERG current change (%, negative = inhibition) at 10uM": -20},
      {"smiles": "C/C(=N\\NC(=O)c1ccco1)c1cc(Cl)sc1Cl", "hERG current change (%, negative = inhibition) at 10uM": -6.11},
      {"smiles": "COc1ccc(/C=N/Nc2nnc(C)n2N)cc1OC(C)=O.Cl", "hERG current change (%, negative = inhibition) at 10uM": 14.3},
      {"smiles": "CCc1ccc(NC(=O)C[n+]2cc(-c3ccc(C)cc3)n3c2CCC3)cc1.[Cl-]", "hERG current change (%, negative = inhibition) at 10uM": -63.1},
      {"smiles": "CN(CCOc1ccc(Cl)cc1)CC(=O)Nc1ccc(OC(F)(F)F)cc1", "hERG current change (%, negative = inhibition) at 10uM": 8.27},
      {"smiles": "CC(C)N(Cc1ccc(F)cc1)C(=O)c1cc2ccccc2oc1=O", "hERG current change (%, negative = inhibition) at 10uM": 19.5},
      {"smiles": "CCOC(=O)C1(CC2CCCCO2)CCN(Cc2cc(F)ccc2-n2cccn2)CC1", "note": "(stereo not drawn)", "hERG current change (%, negative = inhibition) at 10uM": -57.1},
      {"smiles": "CCc1cccc(NC(=O)CCSCCC(=O)Nc2cccc(CC)c2)c1", "hERG current change (%, negative = inhibition) at 10uM": -9.75},
      {"smiles": "CC(=O)N1CCN(c2ccccc2NC(=O)c2ccc3ccccc3c2)CC1", "hERG current change (%, negative = inhibition) at 10uM": -61.9},
      {"smiles": "COc1ccc(N2CCN(c3cc(C)c4ccccc4n3)CC2)cc1", "hERG current change (%, negative = inhibition) at 10uM": 3.95},
      {"smiles": "Cc1cc(C)nc(N2CCCC(C(=O)Nc3ccc4nc(C)c(C)nc4c3)C2)n1", "note": "(stereo not drawn)", "hERG current change (%, negative = inhibition) at 10uM": 9.96},
      {"smiles": "COc1ccc2c(c1)[nH]c1c(=O)n(/N=C/c3ccc(OC)c(COc4ccccn4)c3)cnc12", "hERG current change (%, negative = inhibition) at 10uM": -9.63},
      {"smiles": "CCCn1c(=N)c(C#N)cc2c(=O)n3cccc(C)c3nc21", "hERG current change (%, negative = inhibition) at 10uM": -53},
      {"smiles": "Nc1ccccc1SCc1ccccc1", "hERG current change (%, negative = inhibition) at 10uM": -2.24},
      {"smiles": "Cc1noc(C)c1COc1ccc(C(=O)OCC(=O)N2CC3(C)CC2CC(C)(C)C3)cc1", "note": "(stereo not drawn)", "hERG current change (%, negative = inhibition) at 10uM": -6.44},
      {"smiles": "Cc1csc2nc(CSc3nc4ccccc4o3)c(Br)n12", "hERG current change (%, negative = inhibition) at 10uM": 7.03},
      {"smiles": "OCCNc1nc(N2CCCC2)nc(N2CCCC2)n1", "hERG current change (%, negative = inhibition) at 10uM": -2.85},
      {"smiles": "CN(CC(=O)Nc1ccccc1Br)C(=O)c1ccc(-c2ccc(Cl)cc2)o1", "hERG current change (%, negative = inhibition) at 10uM": 5.51},
      {"smiles": "COc1cc2c(c(O)c1OC)-c1c(cc(OC)c(OC)c1OC)C[C@@H](C)[C@@H](C)C2", "hERG current change (%, negative = inhibition) at 10uM": -78.6},
      {"smiles": "O=C(NCCc1ccccc1)c1ccc(NCC2CCCO2)c([N+](=O)[O-])c1", "note": "(stereo not drawn)", "hERG current change (%, negative = inhibition) at 10uM": -68.9}
    ]}
  ]
}
